Test results taken from PubChem BioAssay (NCATS).
Results filed as inconclusive are left out. Activity calls are given as the source filed them. Calls follow the shape of the dose curve; as a rule, active = well fitted curve in the direction sought with a large enough effect; inconclusive = small, poorly fitted or top-dose-only effect, or another doubt; inactive = no such curve, though single readings can be large; an effect the other way counts as inactive or inconclusive.

How the values were obtained:
CRL-7250 = normal cell line; experiment: Cytotoxic Profiling of Annotated Libraries Using Quantitative High-Throughput Screening (AID 1296008); details: Five cell lines viability, CellTiter-Glo ATP luminescence, 48-72 h; max response: stronger effect = lower value; also: nearly all actives have a fitted effect of over 60% in size; as to max response: % is scaled to controls: 0 for no effect and ±100 for the full control effect
Method in brief: (§1)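 Compounds were pin-transferred onto cells and incubated 48 or 72 hr at 37 degree Celsius, 95% humidity. CellTiter-Glo was added, plates sat 10 min at room temperature, then ATP-coupled luminescence was imaged as the viability read-out.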

HEK293 = experiment: as above; details: Five cell lines viability, CellTiter-Glo ATP luminescence, 48-72 h; max response: stronger effect = lower value
Method in brief: as §1

HaCat = experiment: as above; details: Five cell lines viability, CellTiter-Glo ATP luminescence, 48-72 h; max response: stronger effect = lower value
Method in brief: as §1

KB-3-1 = experiment: as above; details: Five cell lines viability, CellTiter-Glo ATP luminescence, 48-72 h; max response: stronger effect = lower value
Method in brief: as §1

NIH3T3 [1] = experiment: as above; details: Five cell lines viability, CellTiter-Glo ATP luminescence, 48-72 h; max response: stronger effect = lower value
Method in brief: as §1

NIH3T3 [2] = experiment: qHTS assay to identify novel small-molecules to repurpose for Merkel cell carcinoma treatment (AID 1296009); details: MCC and control cell lines, CellTiter-Glo viability, 72 h; at 44.8 µM (top of the series) unless noted; also: nearly all actives have a fitted effect of over 60% in size
Method in brief: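 Viability readout: ATP luminescence (CellTiter-Glo) after 72 hr drug exposure at 37 degree celsius. Dose-response format was 8 points for NPC and 11 points for MIPE; data normalized to in-plate controls.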

C33A = experiment: Primary qHTS to identify gynecologic anti-cancer compounds using libraries of approved drugs and bioactive compounds (AID 1345084); details: Gynecologic cancer cell panel viability, ATPlite luminescence, 48 h; series mostly up to 57.5 µM; also: % is scaled to controls: 0 for no effect and ±100 for the full control effect; nearly all actives have a fitted effect of over 55% in size
Method in brief: (§2)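 48 h compound exposure at 37 C, 5% CO2; five-point qHTS. ATPlite luminescence readout of cell ATP.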

CAOV3 = experiment: as above; details: Gynecologic cancer cell panel viability, ATPlite luminescence, 48 h; series mostly up to 57.5 µM
Method in brief: as §2

CASKI = experiment: as above; details: Gynecologic cancer cell panel viability, ATPlite luminescence, 48 h; series mostly up to 57.5 µM
Method in brief: as §2

Es-2 = experiment: as above; details: Gynecologic cancer cell panel viability, ATPlite luminescence, 48 h; series mostly up to 57.5 µM
Method in brief: as §2

HeLa = experiment: as above; details: Gynecologic cancer cell panel viability, ATPlite luminescence, 48 h; series mostly up to 57.5 µM
Method in brief: as §2

Hek293T = experiment: as above; details: Gynecologic cancer cell panel viability, ATPlite luminescence, 48 h, control line for the selectivity index; series mostly up to 57.5 µM
Method in brief: as §2

JEG-3 = experiment: as above; details: Gynecologic cancer cell panel viability, ATPlite luminescence, 48 h; series mostly up to 57.5 µM
Method in brief: as §2

OV90 = experiment: as above; details: Gynecologic cancer cell panel viability, ATPlite luminescence, 48 h; series mostly up to 57.5 µM
Method in brief: as §2

PA-1 = experiment: as above; details: Gynecologic cancer cell panel viability, ATPlite luminescence, 48 h; series mostly up to 57.5 µM
Method in brief: as §2

C[C@@H]1O[C@@H](O[C@H]2[C@H](OC(=O)[C@]34CCC(C)(C)C[C@H]3C3=CCC5[C@@]6(C)C[C@@H](O)[C@@H](O[C@@H]7O[C@H](CO)[C@@H](O)[C@H](O)[C@H]7O)[C@@](C)(CO)C6[C@H](O)C[C@@]5(C)[C@]3(C)CC4)OC[C@H](O)[C@@H]2O)[C@H](O)[C@H](O[C@@H]2OC[C@](O)(CO)[C@H]2O)[C@H]1O[C@@H]1OC[C@@H](O)[C@H](O[C@H]2O[C@H](C)[C@@H](O)[C@H](O)[C@@H]2O)[C@H]1O (stereo not given in full)
inactive: outcome (CRL-7250) | max response (HEK293) 4.64% | max response (HaCat) 2.54% | outcome (KB-3-1) | outcome (NIH3T3 [1]) | outcome (NIH3T3 [2]) inactive [at 9.27 µM] | activity change, negative = cytotoxicity (C33A) 7.61% [at 6.55 µM] | activity change, negative = cytotoxicity (CAOV3) 0.345% [at 6.55 µM] | activity change, negative = cytotoxicity (CASKI) 0.644% [at 6.55 µM] | activity change, negative = cytotoxicity (Es-2) -2.14% [at 6.55 µM] | activity change, negative = cytotoxicity (HeLa) 14.1% [at 6.55 µM] | activity change, negative = cytotoxicity (Hek293T) 4.59% [at 6.55 µM] | activity change, negative = cytotoxicity (JEG-3) 14.8% [at 6.55 µM] | activity change, negative = cytotoxicity (OV90) -9.58% [at 6.55 µM] | activity change, negative = cytotoxicity (PA-1) 3.83% [at 6.55 µM]

C[C@@H]1[C@H](O)[C@@H]2OC(=O)C3=C2[C@H](CCC3)[C@@]12C[C@@H](c1ccoc1)OC2=O
inactive: max response (CRL-7250) 4.91% | max response (HEK293) -1.21% | max response (HaCat) -22.1% | outcome (KB-3-1) | outcome (NIH3T3 [1]) | outcome (NIH3T3 [2]) | Potency (C33A) | Potency (CAOV3) | outcome (CASKI) | Potency (Es-2) | Potency (HeLa) | Potency (Hek293T) | Potency (JEG-3) | Potency (OV90) | Potency (PA-1)

C=C1CC[C@]2(C(=O)O[C@@H]3O[C@H](CO)[C@@H](O)[C@H](O)[C@H]3O)CC[C@]3(C)C(=CCC4[C@@]5(C)C[C@H](O)[C@@H](O[C@@H]6O[C@H](C(=O)O)[C@@H](O)[C@H](O)[C@H]6O)[C@](C)(C=O)C5CC[C@]43C)C2C1 (stereo not given in full)
inactive: max response (CRL-7250) 4.09% | max response (HEK293) -16.5% | max response (HaCat) -21.8% | max response (KB-3-1) 9.97% | outcome (NIH3T3 [1]) | outcome (NIH3T3 [2]) inactive [at 9.27 µM] | activity change, negative = cytotoxicity (C33A) 1.71% [at 11.6 µM] | activity change, negative = cytotoxicity (CAOV3) -2.86% [at 11.6 µM] | activity change, negative = cytotoxicity (CASKI) -3.95% [at 11.6 µM] | activity change, negative = cytotoxicity (Es-2) 1.14% [at 11.6 µM] | activity change, negative = cytotoxicity (HeLa) 4.56% [at 11.6 µM] | activity change, negative = cytotoxicity (Hek293T) 2.33% [at 11.6 µM] | activity change, negative = cytotoxicity (JEG-3) -0.564% [at 11.6 µM] | activity change, negative = cytotoxicity (OV90) 2.48% [at 11.6 µM] | activity change, negative = cytotoxicity (PA-1) 8.86% [at 11.6 µM]

C/C=C(\C)C(=O)OC[C@H]1O[C@@H](O[C@H]2[C@@H](O[C@H]3O[C@H](COC(=O)/C(C)=C/C)[C@@H](O)[C@H](O)[C@H]3O[C@@H]3O[C@H](COC(=O)/C(C)=C/C)[C@@H](O)[C@H](OC(=O)/C(C)=C/C)[C@H]3O)O[C@H](COC(=O)/C(C)=C/C)[C@@H](O)[C@@H]2O)[C@H](O)[C@@H](O)[C@@H]1O
inactive: max response (CRL-7250) -1.79% | max response (HEK293) -2.95% | max response (HaCat) -1.65% | max response (KB-3-1) 7.25% | outcome (NIH3T3 [1]) | outcome (NIH3T3 [2]) inactive [at 9.27 µM] | activity change, negative = cytotoxicity (C33A) -2.71% [at 11.6 µM] | activity change, negative = cytotoxicity (CAOV3) -1.73% [at 11.6 µM] | activity change, negative = cytotoxicity (CASKI) 3.51% [at 11.6 µM] | activity change, negative = cytotoxicity (Es-2) 2.21% [at 11.6 µM] | activity change, negative = cytotoxicity (HeLa) -5.02% [at 11.6 µM] | activity change, negative = cytotoxicity (Hek293T) -12.9% [at 11.6 µM] | activity change, negative = cytotoxicity (JEG-3) -4.46% [at 11.6 µM] | activity change, negative = cytotoxicity (OV90) -7.83% [at 11.6 µM] | activity change, negative = cytotoxicity (PA-1) 0.401% [at 11.6 µM]

Cc1onc(-c2c(Cl)cccc2Cl)c1CC(=O)NCc1ccc(OCC(F)(F)F)nc1
inactive: max response (CRL-7250) 0.479% | max response (HEK293) -15.1% | max response (HaCat) 1.93% | outcome (KB-3-1) | outcome (NIH3T3 [1]) | outcome (NIH3T3 [2]) | Potency (C33A) | Potency (CAOV3) | outcome (CASKI) | Potency (Es-2) | Potency (HeLa) | Potency (Hek293T) | Potency (JEG-3) | Potency (OV90) | Potency (PA-1)

O=C(O)[C@H](Cc1ccccc1)Oc1ccc(-c2ccccc2)cc1
inactive: max response (CRL-7250) -13.4% | max response (HEK293) 4.06% | max response (HaCat) -11.4% | outcome (KB-3-1) | outcome (NIH3T3 [1]) | outcome (NIH3T3 [2]) | Potency (C33A) | Potency (CAOV3) | outcome (CASKI) | Potency (Es-2) | Potency (HeLa) | Potency (Hek293T) | Potency (JEG-3) | Potency (OV90) | Potency (PA-1)

O=C(COCC(=O)N1CCN(C(c2ccccc2)c2ccccc2)CC1)Nc1ccc(Cl)cc1C(=O)O
inactive: max response (CRL-7250) -11.2% | max response (HEK293) 4.17% | max response (HaCat) -6.79% | outcome (KB-3-1) | outcome (NIH3T3 [1]) | outcome (NIH3T3 [2]) | Potency (C33A) | Potency (CAOV3) | outcome (CASKI) | Potency (Es-2) | Potency (HeLa) | Potency (Hek293T) | Potency (JEG-3) | Potency (OV90) | Potency (PA-1)

C[C@@H]1O[C@@H](O[C@H]2[C@@H]3C=CO[C@@H](O[C@@H]4O[C@H](CO)[C@@H](O)[C@H](O)[C@H]4O)[C@@H]3[C@@]3(CO)O[C@@H]23)[C@H](OC(=O)/C=C/c2ccc(O)cc2)[C@H](O)[C@H]1O
inactive: max response (CRL-7250) -20.4% | max response (HEK293) -82.6% | max response (HaCat) -0.452% | max response (KB-3-1) -12.9% | outcome (NIH3T3 [1]) | outcome (NIH3T3 [2]) inactive [at 17.4 µM] | Potency (C33A) | Potency (CAOV3) | outcome (CASKI) | Potency (Es-2) | Potency (HeLa) | Potency (Hek293T) | Potency (JEG-3) | Potency (OV90) | Potency (PA-1)

CCC1(O)CC2c3cc(OC)c(OC)cc3CCN2CC1CC(C)C (stereo not given)
inactive: max response (CRL-7250) -19.7% | max response (HEK293) 0.903% | max response (HaCat) -10.4% | max response (KB-3-1) 7.48% | outcome (NIH3T3 [1]) | outcome (NIH3T3 [2]) | Potency (C33A) | Potency (CAOV3) | outcome (CASKI) | Potency (Es-2) | Potency (HeLa) | Potency (Hek293T) | Potency (JEG-3) | Potency (OV90) | Potency (PA-1)

COc1ccc(-n2c(=O)[nH]c3cc(C(=O)NCc4ccc(Cl)cc4)sc3c2=O)nc1OC
inactive: max response (CRL-7250) 1.31% | max response (HEK293) 2.86% | max response (HaCat) -5.79% | max response (KB-3-1) 2.11% | outcome (NIH3T3 [1]) | outcome (NIH3T3 [2]) | Potency (C33A) | Potency (CAOV3) | outcome (CASKI) | Potency (Es-2) | Potency (HeLa) | Potency (Hek293T) | Potency (JEG-3) | Potency (OV90) | Potency (PA-1)
